# PubChem BioAssay (Tox21)
# “And” between values parts separate entries of the source, which are not always exact repeats. Equal values may be shown once. A number with no mark means an inactive call. Inconclusive results are not listed. Entries that show only a call come without a potency. The source made the active and inactive calls. Unless noted, calls follow the shape of the dose curve; as a rule, active = well fitted curve in the direction sought with a large enough effect in the repeat runs; inconclusive = weak or mixed curves; inactive = no such curve, though single readings can be large; an effect the other way counts as inactive or inconclusive.
# How the values were obtained:
# [1] = target: Thyrotropin receptor (Homo sapiens) (UniProt P16473); experiment: qHTS assay to identify small molecule antagonists of the thyroid stimulating hormone receptor (TSHR) signaling pathway (AID 1259385; calls by dose curve; also: nearly all actives have a fitted effect of over 20% in size; also: potency is read from the fitted curve at half-maximal effect)
# Thyrotropin receptor (Homo sapiens), sequence (P16473 whole entry, looked up): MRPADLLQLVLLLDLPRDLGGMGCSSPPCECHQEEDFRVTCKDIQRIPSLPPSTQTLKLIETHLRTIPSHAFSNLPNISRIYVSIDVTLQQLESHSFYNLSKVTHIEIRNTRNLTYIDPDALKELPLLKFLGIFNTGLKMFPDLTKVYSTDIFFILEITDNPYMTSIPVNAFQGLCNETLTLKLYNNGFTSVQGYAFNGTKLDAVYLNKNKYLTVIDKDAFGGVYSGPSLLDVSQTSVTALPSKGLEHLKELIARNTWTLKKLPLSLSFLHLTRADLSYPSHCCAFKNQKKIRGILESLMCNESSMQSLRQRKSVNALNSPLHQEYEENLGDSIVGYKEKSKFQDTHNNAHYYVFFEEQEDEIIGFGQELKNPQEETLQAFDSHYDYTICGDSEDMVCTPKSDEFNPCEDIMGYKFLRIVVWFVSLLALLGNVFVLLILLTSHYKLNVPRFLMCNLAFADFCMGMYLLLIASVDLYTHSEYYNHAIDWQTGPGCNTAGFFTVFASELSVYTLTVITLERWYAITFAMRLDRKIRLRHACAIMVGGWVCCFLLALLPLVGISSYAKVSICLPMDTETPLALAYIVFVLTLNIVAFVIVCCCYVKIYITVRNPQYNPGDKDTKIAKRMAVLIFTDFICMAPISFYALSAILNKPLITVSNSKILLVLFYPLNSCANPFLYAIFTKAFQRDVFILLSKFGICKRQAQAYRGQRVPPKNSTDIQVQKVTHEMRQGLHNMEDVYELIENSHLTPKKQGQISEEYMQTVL
# Outline: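 TSHR-HEK293 cells were plated and held 18 h at 37C/5% CO2, then given compound plus Ro20-1724 and stimulated with TSH at 1.5 ng/mL final. After 30 min at room temperature, cAMP was detected with cAMP-d2/anti-cAMP-cryptate (1 h) by fluorescence.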
# [2] = qHTS assay to identify small molecule agonists of the estrogen receptor alpha (ER-alpha) signaling pathway in the presence of an antagonist - cell viability counter screen (AID 1259386);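 also: cells exposed to compounds for 22 h at 37 °C before the viability read; nearly all actives have a fitted effect of over 30% in size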; also: potency is read from the fitted curve at half-maximal effect; as to activity change, negative = cytotoxicity: series mostly up to about 92 µM
# Outline: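 Viability counter screen using VM7Luc4E2 (full-length ER-alpha, four ERE-luciferase). The cells were treated with compounds alongside ICI-182,780 10.0nM for 22hr, and live-cell protease fluorescence was quantified with CellTiter-Fluor.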
# [3] = target: Progesterone receptor (Homo sapiens) (UniProt P06401); experiment: qHTS assay to identify small molecule antagonists of the progesterone receptor (PR) signaling pathway (AID 1346795; active = well fitted inhibition curve with a large enough effect in the signal ratio in the repeat runs, not every such curve was filed as active; the % refers to the signal ratio; also: potency is read from the fitted curve at half-maximal effect)
# Progesterone receptor (Homo sapiens), sequence (P06401 whole entry, looked up): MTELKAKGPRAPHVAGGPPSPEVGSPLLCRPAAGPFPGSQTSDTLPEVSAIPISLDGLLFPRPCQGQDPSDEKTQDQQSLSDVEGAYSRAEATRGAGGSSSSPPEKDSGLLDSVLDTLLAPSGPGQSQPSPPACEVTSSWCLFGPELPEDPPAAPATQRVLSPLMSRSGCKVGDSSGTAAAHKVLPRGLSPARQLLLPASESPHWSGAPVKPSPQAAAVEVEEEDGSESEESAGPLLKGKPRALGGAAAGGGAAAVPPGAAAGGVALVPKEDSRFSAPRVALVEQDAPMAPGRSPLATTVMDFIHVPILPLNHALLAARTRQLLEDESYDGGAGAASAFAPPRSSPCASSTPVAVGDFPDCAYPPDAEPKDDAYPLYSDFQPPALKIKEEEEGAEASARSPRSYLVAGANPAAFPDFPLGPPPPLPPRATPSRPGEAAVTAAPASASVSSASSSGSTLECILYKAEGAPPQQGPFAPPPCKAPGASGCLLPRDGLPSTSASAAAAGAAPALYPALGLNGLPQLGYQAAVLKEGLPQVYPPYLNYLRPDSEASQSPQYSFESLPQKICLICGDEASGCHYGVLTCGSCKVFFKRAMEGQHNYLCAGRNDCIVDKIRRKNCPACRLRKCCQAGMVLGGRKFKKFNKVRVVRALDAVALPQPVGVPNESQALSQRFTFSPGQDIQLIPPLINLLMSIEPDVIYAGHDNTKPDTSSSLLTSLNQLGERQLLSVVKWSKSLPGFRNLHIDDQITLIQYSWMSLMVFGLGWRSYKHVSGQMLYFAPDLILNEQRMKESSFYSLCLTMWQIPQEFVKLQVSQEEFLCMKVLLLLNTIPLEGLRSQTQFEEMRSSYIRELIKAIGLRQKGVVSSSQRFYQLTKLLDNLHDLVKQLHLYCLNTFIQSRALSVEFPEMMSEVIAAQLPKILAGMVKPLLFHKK
# Outline: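 Fluorescence intensity measured 2 hr after adding beta-lactamase FRET substrate to PR-UAS-bla HEK293T cells that had been co-treated 16 hr with compound and 1 nM R5020 (final concentration) in 2% charcoal-stripped FBS.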
# [4] = qHTS assay to identify small molecule antagonists of the progesterone receptor (PR) signaling pathway - cell viability counter screen (AID 1346798); also: series mostly up to about 92 µM; nearly all actives have a fitted effect of over 50% in size
# Outline: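 CellTiter-Glo luminescence; PR-UAS-bla HEK293T, 3,000 cells/well; compound + R5020, 16 hr, 37C/5% CO2; 30 min RT before read.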
# [5] = qHTS assay to identify small molecule agonists of the progesterone receptor (PR) signaling pathway - cell viability counter screen (AID 1346799; calls by dose curve; also: nearly all actives have a fitted effect of over 45% in size)
# Outline: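 In parallel with the beta-lactamase readout, cytotoxicity toward PR-UAS-bla HEK293T cells was measured by CellTiter-Glo luminescence following 16 hr compound incubation in 2% charcoal-stripped FBS medium.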
# [6] = qHTS assay to identify small molecule antagonists of the TGF-beta/Smad signaling pathway - cell viability counter screen (AID 1346824); also: nearly all actives have a fitted effect of over 50% in size
# Outline: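 SBE-bla HEK 293T cells were plated overnight at 37 C, then given compounds in DMSO plus TGF-beta1 (added as 0.25 ng/mL solution) for 5 hr. After the bla read, CellTiter-Glo was added to the same wells and luminescence read after 30 min at room temperature.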
# [7] = qHTS assay to identify small molecule agonists of the TGF-beta/Smad signaling pathway - cell viability counter screen (AID 1346829); also: top concentration of the series differs between compounds; nearly all actives have a fitted effect of over 45% in size
# Outline: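 Same-well cytotoxicity: CellTiter-Glo added after the 2 hr room-temperature beta-lactamase substrate step, luminescence measured 30 min later; cells had 5 hr of compound at 37 C.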
# [8] = qHTS assay to identify small molecule agonists of the TGF-beta/Smad signaling pathway (AID 1346859; active = well fitted activation curve with a large enough effect in the signal ratio in the repeat runs, not every such curve was filed as active; the % refers to the signal ratio; also: series mostly up to about 77 µM)
# Outline: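 After overnight seeding, SBE-bla HEK 293T cells are dosed with compounds in DMSO and kept 5 hr at 37 C, 5% CO2. LiveBLAzer-type FRET substrate is then applied for 2 hr at room temperature.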
# [9] = Human pregnane X receptor (PXR) small molecule agonists, qHTS cell viability counter screen (AID 1346977); also: nearly all actives have a fitted effect of over 50% in size; also: potency is read from the fitted curve at half-maximal effect
# Outline: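 Viability counter screen: CellTiter-Fluor signal in PXR-Luc HepG2 cells, 24hr compound exposure, 37C, 5% CO2.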
# [10] = Caspase-3/7 induction in CHO-K1 cells by small molecules, qHTS assay (AID 1346980); also: nearly all actives have a fitted effect of over 15% in size
# Outline: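 Wild-type cells were seeded at 1,500 per well and settled 5 hr at 37 C, 5% CO2, then exposed to DMSO-dissolved compounds for 17 hr. Caspase-Glo 3/7 reagent was added, and luminescence was read after 30min at room temperature.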
# [11] = target: Progesterone receptor (Homo sapiens) (UniProt P06401); experiment: qHTS assay to identify small molecule agonists of the progesterone receptor (PR) signaling pathway (AID 1346784; calls by dose curve; also: nearly all actives have a fitted effect of over 30% in size)
# Outline: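 Fluorescence from LiveBLAzer B/G FRET substrate cleavage (2 hr, RT) reported PR activation in PR-UAS-bla HEK 293T cells treated 16 hr at 37C/5% CO2 with compounds; medium contained 2% charcoal-stripped FBS.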
# [12] = target: Thyrotropin-releasing hormone receptor (Homo sapiens) (UniProt P34981); experiment: qHTS assay to identify small molecule antagonists of the thyrotropin-releasing hormone receptor (TRHR) signaling pathway (AID 1346877; active = well fitted inhibition curve with a large enough effect in the repeat runs, not every such curve was filed as active; also: series mostly up to about 51 µM)
# Thyrotropin-releasing hormone receptor (Homo sapiens), sequence (P34981 whole entry, looked up): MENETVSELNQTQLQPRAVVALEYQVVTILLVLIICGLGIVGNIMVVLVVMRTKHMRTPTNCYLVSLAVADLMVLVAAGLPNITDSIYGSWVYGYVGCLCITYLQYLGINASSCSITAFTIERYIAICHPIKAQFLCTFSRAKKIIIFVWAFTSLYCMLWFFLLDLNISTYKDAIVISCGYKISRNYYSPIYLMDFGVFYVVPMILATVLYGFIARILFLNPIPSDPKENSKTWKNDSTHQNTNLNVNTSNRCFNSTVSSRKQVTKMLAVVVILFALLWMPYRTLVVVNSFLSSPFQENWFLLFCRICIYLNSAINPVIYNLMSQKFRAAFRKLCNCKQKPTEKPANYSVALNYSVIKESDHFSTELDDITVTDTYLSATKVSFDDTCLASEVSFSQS
# Outline: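 Following an 18 h incubation at 37 °C and a 2 h calcium dye load, TRHR-HEK293 cells were exposed to compound (5 min, room temperature) and challenged with TRH, 1 nM final.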
# [13] = target: Thyrotropin-releasing hormone receptor (Homo sapiens) (UniProt P34981); experiment: qHTS assay to identify small molecule agonists of the thyrotropin-releasing hormone receptor (TRHR) signaling pathway (AID 1346891; calls by dose curve;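 also: HEK293 cells expressing TRHR with calcium dye readout; series mostly up to about 58 µM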)
# Outline: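 Compounds were tested as agonists at 15 concentrations, in triplicate, on TRHR-Hek293 cells; calcium-sensitive dye fluorescence was recorded for 3 min following addition.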
# [14] = Caspase-3/7 induction in HepG2 cells by small molecules, qHTS assay (AID 1346978); also: nearly all actives have a fitted effect of over 15% in size
# Outline: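 Wild-type HepG2 cells (2,000/well) were settled 5 h at 37 C, 5% CO2, then exposed to compounds in DMSO for 17 h. Caspase-3/7 activity was read by luminescence 30 min after adding Caspase-Glo 3/7 reagent at room temperature.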
# [15] = target: Nuclear receptor subfamily 1 group I member 2 (Homo sapiens) (UniProt O75469); experiment: Human pregnane X receptor (PXR) small molecule agonists, qHTS assay (AID 1346982); also: nearly all actives have a fitted effect of over 35% in size; also: potency is read from the fitted curve at half-maximal effect
# Nuclear receptor subfamily 1 group I member 2 (Homo sapiens), sequence (O75469 whole entry, looked up): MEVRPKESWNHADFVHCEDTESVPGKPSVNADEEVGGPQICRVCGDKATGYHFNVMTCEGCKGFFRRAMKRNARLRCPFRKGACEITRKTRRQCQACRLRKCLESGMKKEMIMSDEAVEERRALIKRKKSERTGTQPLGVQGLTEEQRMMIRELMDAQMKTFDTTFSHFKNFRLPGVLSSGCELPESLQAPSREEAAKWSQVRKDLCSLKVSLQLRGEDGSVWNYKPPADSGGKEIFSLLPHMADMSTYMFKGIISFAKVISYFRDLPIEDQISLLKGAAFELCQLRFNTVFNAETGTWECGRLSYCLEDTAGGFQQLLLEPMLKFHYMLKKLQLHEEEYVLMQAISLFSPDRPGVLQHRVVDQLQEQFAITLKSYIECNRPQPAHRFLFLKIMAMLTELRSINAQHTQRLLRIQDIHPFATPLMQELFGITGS
# Outline: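 Compound-induced hPXR transactivation of a CYP3A4 luciferase reporter was scored in HepG2 PXR-Luc cells over 24 hr at 37 C, 5% CO2, by luminescence.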
# [16] = Caspase-3/7 induction in HepG2 cells by small molecules, qHTS cell viability counter screen (AID 1346981); also: nearly all actives have a fitted effect of over 30% in size; also: potency is read from the fitted curve at half-maximal effect; as to activity change, negative = cytotoxicity: series mostly up to about 92 µM
# Outline: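 Viability determined by CellTiter-Fluor fluorescence in HepG2 wells also used for the luminescent Caspase-Glo 3/7 read. Compounds were present for 16 hr at 37 C, 5% CO2 before reagent addition.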
# [17] = Caspase-3/7 induction in CHO-K1 cells by small molecules, qHTS cell viability counter screen (AID 1346979); also: nearly all actives have a fitted effect of over 35% in size; also: potency is read from the fitted curve at half-maximal effect
# Outline: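 Viability readout by fluorescence (CellTiter-Fluor) on wild-type CHO-K1 cells exposed for 16hr at 37C and 5% CO2 to compounds delivered in DMSO; reagent incubated 1hr before reading.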
smiles,measurement,setting,value
CCOP(=O)(OCC)Oc1ccc([N+](=O)[O-])cc1,Potency,[1],inactive
same,Potency,[2],inactive
same,Potency,[3],17.4 µM (active) and 17.2 µM (active)
same,Potency,[4],inactive
same,Potency,[5],inactive
same,Potency,[6],inactive
same,Potency,[7],inactive
same,outcome,[8],inactive
same,Potency,[9],inactive
same,Potency,[10],inactive
NCC(CC(=O)O)c1ccc(Cl)cc1 (stereo unspecified),"activity change, negative = inhibition",[1],2.95% [at 0.349 µM]
same,activation,[11],1.24% [at 0.349 µM]
same,"activity change, negative = inhibition",[3],7.47% [at 0.348 µM]
same,"activity change, negative = cytotoxicity",[4],-8.73% [at 0.348 µM]
same,"activity change, negative = cytotoxicity",[5],0.204% [at 0.349 µM]
same,"viability change, negative = cytotoxic",[6],2.11% [at 0.29 µM]
same,"activity change, negative = cytotoxicity",[7],-5.36% [at 0.29 µM]
same,activation,[8],-0.421% [at 0.29 µM]
same,"activity, negative = inhibition",[12],7.63% [at 0.194 µM]
same,activation,[13],-0.989% [at 0.218 µM]
same,"activity change, negative = cytotoxicity",[9],-0.756% [at 0.349 µM]
same,caspase activation,[14],1.78% [at 0.349 µM]
same,activation,[15],-6.38% [at 0.349 µM]
CCOP(=O)(OCC)SCCSCC,Potency,[1],inactive
same,Potency,[11],inactive
same,Potency,[3],inactive
same,Potency,[4],inactive
same,Potency,[5],inactive
same,Potency,[6],inactive
same,Potency,[7],inactive
same,outcome,[8],inactive
same,Potency,[12],inactive
same,Potency,[13],inactive
same,Potency,[9],inactive
same,Potency,[14],inactive
same,Potency,[10],inactive
same,Potency,[16],inactive
same,Potency,[15],58.3 µM (active)
CC(C)(C)c1cc([N+](=O)[O-])cc([N+](=O)[O-])c1O,Potency,[1],inactive
same,Potency,[2],19.3 µM (active)
same,Potency,[11],inactive
same,Potency,[7],inactive
same,outcome,[8],inactive
same,Potency,[12],inactive
same,Potency,[9],6.84 µM (active)
same,Potency,[10],inactive
same,Potency,[16],21.6 µM (active)
same,Potency,[15],19.3 µM (active)
CO[C@@H]1[C@H](OC(=O)NC(=O)CCl)CC[C@]2(CO2)[C@H]1[C@@]1(C)O[C@@H]1CC=C(C)C,"activity change, negative = inhibition",[1],0.358% [at 19 µM]
same,"activity change, negative = cytotoxicity",[2],-1.81% [at 19 µM]
same,"activity change, negative = inhibition",[3],6.82% [at 18.9 µM]
same,"activity change, negative = cytotoxicity",[4],-12.2% [at 18.9 µM]
same,"activity change, negative = cytotoxicity",[5],-29% [at 19 µM]
same,"viability change, negative = cytotoxic",[6],3.4% [at 15.8 µM]
same,"activity change, negative = cytotoxicity",[7],8.28% [at 15.8 µM]
same,activation,[8],3.24% [at 15.8 µM]
same,"activity, negative = inhibition",[12],4.68% [at 10.5 µM]
same,activation,[13],-0.27% [at 11.8 µM]
same,"activity change, negative = cytotoxicity",[9],1.62% [at 19 µM]
same,caspase activation,[14],1.54% [at 19 µM]
same,caspase-3/7 activation,[10],1.61% [at 19 µM]
same,"activity change, negative = cytotoxicity",[16],-0.84% [at 19 µM]
same,Potency,[15],10.6 µM (active)
C=CC(=O)OC(C)(C)C,Potency,[1],inactive
same,Potency,[2],inactive
same,Potency,[4],inactive
same,Potency,[5],inactive
same,Potency,[7],inactive
same,outcome,[8],inactive
same,Potency,[12],inactive
same,Potency,[13],inactive
same,Potency,[9],inactive
same,Potency,[14],inactive
same,Potency,[17],inactive
same,Potency,[10],inactive
same,Potency,[15],inactive
ClCC(Br)CBr (stereo unspecified),Potency,[1],inactive
same,Potency,[11],inactive
same,Potency,[3],inactive
same,Potency,[4],inactive
same,Potency,[5],inactive
same,Potency,[6],inactive
same,Potency,[7],inactive
same,outcome,[8],inactive
same,Potency,[9],inactive
same,Potency,[14],inactive
same,Potency,[17],inactive
same,Potency,[10],inactive
same,Potency,[16],inactive
same,Potency,[15],inactive
O=C(CCl)c1ccc(Cl)cc1Cl,Potency,[1],23.7 µM (active)
same,Potency,[11],inactive
same,Potency,[3],inactive
same,Potency,[4],inactive
same,Potency,[5],inactive
same,Potency,[6],inactive
same,Potency,[7],inactive
same,outcome,[8],inactive
same,Potency,[12],inactive
same,Potency,[13],inactive
same,Potency,[9],inactive
same,Potency,[14],inactive
same,Potency,[17],68.2 µM (active) and 26.6 µM (active)
same,Potency,[10],inactive
same,Potency,[16],inactive
same,Potency,[15],60.8 µM (active) and 29.8 µM (active)
